Experimental findings from PubChem BioAssay (Tox21) are described below.

Test [1] is described as follows: qHTS assay to test for compound auto fluorescence at 535 nm (green) in HEK293 cells (AID 720680). In general terms: qHTS replaces the single test concentration by a dilution series.
Test [2] can be described thus: qHTS assay to test for compound auto fluorescence at 460 nm (blue) in HEK293 cell free culture (AID 720681). Put shortly: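 Blue fluorescence (Ex 405/Em 460 nm, triamterene-equivalent) was read immediately after pin transfer of compound or DMSO into medium (DMEM, 10% FBS) without cells.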
Test [3] in a line: qHTS assay to test for compound auto fluorescence at 535 nm (green) in HEK293 cell free culture (AID 720682). Summed up: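 Read-out: 485/535 nm fluorescence intensity, calibrated against fluorescein. Medium only (DMEM + 10% FBS, no cells); test compound or DMSO vehicle added by pintool before plate reading.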
Test [4] in a line: qHTS assay to test for compound auto fluorescence at 590 nm (red) in HEK293 cell free culture (AID 720683). Summed up: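 Red-channel autofluorescence of compounds in culture medium (DMEM, 10% FBS), no cells, measured at 540/590 nm. Rose Bengal sodium is the reference fluorophore for equivalence.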
Test [5] is described as follows: qHTS assay to test for compound auto fluorescence at 590 nm (red) in HepG2 cell free culture (AID 720684). Summed up:
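Plate contents were MEM with 10% FBS plus test compound or DMSO, no cells. Fluorescence was recorded with 540 nm excitation and 590 nm emission.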

Test [6] in a line: qHTS assay to test for compound auto fluorescence at 460 nm (blue) in HepG2 cell free culture (AID 720685). Summed up:
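Compound (23 nL) or DMSO pinned into cell-free MEM with 10% FBS; blue fluorescence read at 405/460 nm excitation/emission, expressed as auto-fluorescence equivalency to triamterene.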

Test [7] can be described thus: qHTS assay to test for compound auto fluorescence at 535 nm (green) in HepG2 cell free culture (AID 720686).
Test [8] is described as follows: qHTS assay to test for compound auto fluorescence at 460 nm (blue) in HepG2 cells (AID 720687). Summed up: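 Blue-channel autofluorescence (Ex/Em 405/460 nm, triamterene-equivalent) was measured after 1 hr compound exposure at 37 C, 5% CO2. Cells were HepG2, plated overnight at 37 C in MEM plus 10% FBS.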
Test [9] deals with Glucocorticoid receptor (Homo sapiens) (UniProt P04150). The experiment in a line: qHTS assay to identify small molecule agonists of the glucocorticoid receptor (GR) signaling pathway (AID 720691; active = well fitted activation curve with a large enough effect in the signal ratio in the repeat runs, not every such curve was filed as active; the % refers to the signal ratio). Put shortly: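 GR-bla HeLa cells carrying a GRE-driven beta-lactamase reporter, exposed to compounds for 18 h at 37 C. Reporter activation read as fluorescence after 2 h with LiveBLAzer B/G FRET substrate at room temperature.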

Test [10] shares this target. Description: qHTS assay to identify small molecule antagonists of the glucocorticoid receptor (GR) signaling pathway (AID 720692; active = well fitted inhibition curve with a large enough effect in the signal ratio in the repeat runs, not every such curve was filed as active; the % refers to the signal ratio). Summed up:
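GR-bla HeLa cells carrying a GRE-driven beta-lactamase reporter received compound after 4 h plating, then dexamethasone (5 nM final). After 18 h at 37C, the FRET substrate was loaded for 2 h at room temperature and fluorescence read.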

Test [11] can be described thus: qHTS assay to identify small molecule antagonists of the glucocorticoid receptor (GR) signaling pathway - cell viability counter screen (AID 720693). Also: nearly all actives have a fitted effect of over 55% in size.
Test [12] can be described thus: qHTS assay for identifying genotoxic compounds that show differential cytotoxicity against isogenic chicken DT40 cell lines with known DNA damage response pathways - wild type cell line (AID 743012). Also: nearly all actives have a fitted effect of over 60% in size. Also: potency is read from the fitted curve at half-maximal effect. Summed up: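 Wild-type DT40 cells (300/well) exposed to compounds for 40 hours at 37 C/5% CO2. Viability read by CellTiter-Glo luminescence after 30 min at room temperature.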

Test [13] is described as follows: qHTS assay for identifying genotoxic compounds that show differential cytotoxicity against isogenic chicken DT40 cell lines with known DNA damage response pathways - Rev3 mutant cell line (AID 743014). Also: nearly all actives have a fitted effect of over 55% in size. Also: potency is read from the fitted curve at half-maximal effect.
Test [14] is described as follows: qHTS assay for identifying genotoxic compounds that show differential cytotoxicity against isogenic chicken DT40 cell lines with known DNA damage response pathways - Rad54/Ku70 mutant cell line (AID 743015). Also: nearly all actives have a fitted effect of over 60% in size. Also: potency is read from the fitted curve at half-maximal effect.
Test [15] in a line: qHTS assay to identify small molecule antagonists of the androgen receptor (AR) signaling pathway - cell viability counter screen (AID 743033; also: nearly all actives have a fitted effect of over 45% in size).
Test [16] can be described thus: qHTS assay to identify small molecule antagonists of the androgen receptor (AR) signaling pathway using the MDA cell line - cell viability counter screen (AID 743041; also: nearly all actives have a fitted effect of over 45% in size). Summed up: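 R1881-driven MDA-kb2 AR-luc cells, 3,000/well, were dosed with library compounds for 16 h; cell health came from CellTiter-Fluor fluorescence in the reporter wells.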
The target in test [17] is Androgen receptor (Homo sapiens) (UniProt P10275). Description: qHTS assay to identify small molecule agonists of the androgen receptor (AR) signaling pathway (AID 743036; active = well fitted activation curve with a large enough effect in the signal ratio in the repeat runs, with a control signal flat, not every such curve was filed as active; the % refers to the signal ratio). Put shortly: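 HEK293 cells stably carrying a UAS-driven beta-lactamase reporter (GeneBLAzer AR-UAS-bla-GripTite) were plated at 2,000 cells/well, rested 4 h at 37C, then exposed to compounds in DMSO for 16 h. LiveBLAzer B/G FRET substrate was added for 2 h at room temperature; fluorescence read.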

Test [18] shares this target. The experiment in a line: qHTS assay to identify small molecule agonists of the androgen receptor (AR) signaling pathway using the MDA cell line (AID 743040; also: nearly all actives have a fitted effect of over 20% in size). Put shortly: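 After a 5 h incubation at 37C and 0% CO2, MDA-kb2 reporter cells were dosed with compounds in DMSO and kept 16 h under the same conditions. Luciferase activity was then read as luminescence with ONE-Glo.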

The target is the same in test [19]. Description: qHTS assay to identify small molecule antagonists of the androgen receptor (AR) signaling pathway using the MDA cell line (AID 743042; also: nearly all actives have a fitted effect of over 55% in size). Put shortly:
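Antagonist mode: compounds plus R1881 agonist added to MDA-kb2 AR-luc cells, incubated 16 h at 37C. Luciferase reporter luminescence quantified, with multiplexed CellTiter-Fluor readout for cell viability.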

The target is the same in test [20]. The experiment in a line: qHTS assay to identify small molecule antagonists of the androgen receptor (AR) signaling pathway (AID 743035; active = well fitted inhibition curve with a large enough effect in the signal ratio in the repeat runs, not every such curve was filed as active; the % refers to the signal ratio). Summed up: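 HEK293 cells stably carrying UAS-beta-lactamase reporter, 2,000/well, given compounds plus R1881 agonist and incubated 16 h at 37C. LiveBLAzer B/G FRET substrate then added for 2 h at room temperature before fluorescence reading.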

Inconclusive results are not listed. The source made the active and inactive calls. Unless noted, calls follow the shape of the dose curve; as a rule, active = well fitted curve in the direction sought with a large enough effect in the repeat runs; inconclusive = weak or mixed curves; inactive = no such curve, though single readings can be large; an effect the other way counts as inactive or inconclusive.

Chain of Androgen receptor (Homo sapiens) (P10275 whole entry, looked up): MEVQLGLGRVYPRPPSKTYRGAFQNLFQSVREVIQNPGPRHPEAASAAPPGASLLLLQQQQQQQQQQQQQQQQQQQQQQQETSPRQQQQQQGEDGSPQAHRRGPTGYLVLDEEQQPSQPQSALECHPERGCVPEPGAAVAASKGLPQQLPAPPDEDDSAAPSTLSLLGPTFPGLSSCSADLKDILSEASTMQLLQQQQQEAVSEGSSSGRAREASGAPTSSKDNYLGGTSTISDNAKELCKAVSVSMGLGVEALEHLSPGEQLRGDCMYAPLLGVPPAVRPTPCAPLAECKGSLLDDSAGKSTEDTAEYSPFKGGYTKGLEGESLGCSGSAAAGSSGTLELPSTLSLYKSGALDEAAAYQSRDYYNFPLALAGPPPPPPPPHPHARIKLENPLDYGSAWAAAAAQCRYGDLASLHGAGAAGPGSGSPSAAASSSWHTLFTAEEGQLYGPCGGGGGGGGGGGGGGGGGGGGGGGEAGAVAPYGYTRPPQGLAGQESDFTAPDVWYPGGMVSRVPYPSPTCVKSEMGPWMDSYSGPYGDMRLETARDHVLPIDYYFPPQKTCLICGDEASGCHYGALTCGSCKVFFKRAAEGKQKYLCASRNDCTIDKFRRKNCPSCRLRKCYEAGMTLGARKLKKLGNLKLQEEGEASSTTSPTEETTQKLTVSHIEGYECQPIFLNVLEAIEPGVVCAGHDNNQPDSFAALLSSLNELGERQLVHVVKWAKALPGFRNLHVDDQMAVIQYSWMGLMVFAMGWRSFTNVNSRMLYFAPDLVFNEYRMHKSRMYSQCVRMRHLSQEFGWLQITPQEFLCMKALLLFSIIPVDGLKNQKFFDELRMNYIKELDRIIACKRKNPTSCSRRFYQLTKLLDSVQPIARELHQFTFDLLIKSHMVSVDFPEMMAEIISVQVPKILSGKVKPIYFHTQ
Chain of Glucocorticoid receptor (Homo sapiens) (P04150 whole entry, looked up): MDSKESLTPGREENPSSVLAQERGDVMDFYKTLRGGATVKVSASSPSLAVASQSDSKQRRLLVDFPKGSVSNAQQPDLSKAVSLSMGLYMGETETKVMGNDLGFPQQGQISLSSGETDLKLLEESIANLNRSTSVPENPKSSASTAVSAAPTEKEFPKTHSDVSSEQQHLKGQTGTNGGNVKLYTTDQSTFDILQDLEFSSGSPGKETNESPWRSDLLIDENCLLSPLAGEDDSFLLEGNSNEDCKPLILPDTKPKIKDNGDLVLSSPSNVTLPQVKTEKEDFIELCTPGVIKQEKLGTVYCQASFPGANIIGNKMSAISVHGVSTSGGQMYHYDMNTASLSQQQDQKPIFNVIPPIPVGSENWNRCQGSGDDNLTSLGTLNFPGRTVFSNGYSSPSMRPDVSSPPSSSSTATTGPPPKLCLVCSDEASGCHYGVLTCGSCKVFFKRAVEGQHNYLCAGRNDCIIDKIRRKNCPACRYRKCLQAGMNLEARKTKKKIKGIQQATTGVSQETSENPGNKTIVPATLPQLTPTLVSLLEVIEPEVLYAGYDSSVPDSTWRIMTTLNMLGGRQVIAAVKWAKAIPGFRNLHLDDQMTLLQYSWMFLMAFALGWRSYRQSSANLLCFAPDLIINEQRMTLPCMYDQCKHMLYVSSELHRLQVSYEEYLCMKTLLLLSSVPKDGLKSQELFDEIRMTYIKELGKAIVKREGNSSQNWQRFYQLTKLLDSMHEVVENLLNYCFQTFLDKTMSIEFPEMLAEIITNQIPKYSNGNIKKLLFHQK

`CCOC(=O)c1ccc(C)cc1`: the compound was classed as inactive in test [1], in test [2], in [3], in [4], in test [5] and in test [6]. Also, the compound was called inactive in test [7], in test [8] and in [11]. In addition, the Potency result in [9], in [10], in test [12], in [13], in test [14] and in test [15] was “inactive” each time. The Potency result in test [16] was “inactive”.

Regarding `CC/C=C\CCOC(C)=O`, the compound was called inactive in test [1], in [2], in test [3], in test [4], in test [5] and in test [6]. In addition, the result in test [7], in test [8] and in test [11] was inactive. In addition, the Potency entry in test [9], in test [10], in [12], in test [13], in test [14] and in [15] was “inactive” each time. Further, the Potency result in test [16] was “inactive”.

With `Cn1c(N)c(N=O)c(=O)n(C)c1=O`, the outcome in [1], in [2], in test [3], in [4], in [5] and in test [6] was inactive. Also, the outcome in [7], in [8] and in test [11] was inactive. Besides, the Potency result in test [9], in [10], in test [12], in test [13], in test [14] and in [15] was “inactive” in each case. The Potency entry in test [16] is “inactive”.

For the compound `OC1CCCCC1c1ccccc1` (configuration not stated), the result in [1], in [2], in [3], in test [4], in [5] and in test [6] was inactive. For the same compound, the call in test [7], in [8], in [11] and in test [17] was inactive. Besides, the Potency result in test [9], in [10], in test [12], in test [13], in test [14] and in [15] was “inactive” each time. Besides, the Potency entry in [18], in test [16] and in test [19] was “inactive” in each case.

In the case of `CC(C)CCCC(C)N` (configuration not stated), the result in [1], in test [2], in [3], in [4], in test [5] and in test [6] was inactive. Besides, the outcome in test [7], in test [8] and in test [11] was inactive. For the same compound, the Potency result in test [9], in test [10], in test [12], in test [13], in [14] and in [15] was “inactive” throughout. The Potency entry in test [16] is “inactive”.

On to `CN(C(=O)c1c(O)c2ccccc2n(C)c1=O)c1ccccc1`, for which the compound was called inactive in test [1], in [2], in test [3], in test [4], in test [5] and in [6]. Moreover, the compound was called inactive in [7], in [8] and in test [11]. The Potency entry in [9], in test [10], in test [12], in test [13], in test [14] and in test [16] was “inactive” each time.

With `NC(=O)COCCN1CCN(C(c2ccccc2)c2ccc(Cl)cc2)CC1` (configuration not stated), the compound was classed as inactive in test [1], in test [2], in test [3], in test [4], in [5] and in test [6]. Further, the compound was classed as inactive in [7], in test [8], in test [11] and in [20]. Further, the Potency result in test [9], in test [10], in [15], in test [18], in test [16] and in test [19] was “inactive” each time. Further, the Potency in test [12] is 33.5 µM (active); in test [13], 8.41 µM (active); in [14], 26.6 µM (active).

With `C[N+](C)(C)CC(O)CC(=O)[O-]` (configuration not stated), the call in test [1], in test [2], in [3], in test [4], in test [5] and in test [6] was inactive. For the same compound, the outcome in [7], in test [8] and in test [11] was inactive. Further, the Potency entry in test [9], in test [10], in test [12], in test [13], in test [14] and in [16] was “inactive” throughout.
